# Assay outcomes (PubChem)
# A selection: hits, their analogues and other compounds. The true share with any hit is near 3.5%.
# MITF inh – MITF inhibitors, primary screen, biochemical, AlphaScreen, human | inhibition, % at 2.6 µM | Microphthalmia-associated transcription factor (Homo sapiens), O75030 | hit rate 0.91% among 650,000 | AlphaScreen MITF homodimerization, bead proximity signal | AID 1259374, 2018; in the data active means inhibition above about 50%;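 further: 0% = vehicle wells with protein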
# FBW7 act – FBW7 E3 ligase activators, primary screen, biochemical, AlphaScreen, human. AlphaScreen FBW7–phospho-cyclin E peptide binding, activator screen. F-box/WD repeat-containing protein 7 (Homo sapiens), Q969H0. normalized activity (activation), % at 26.1 µM. AID 1259310, 2017. hit rate 0.13% among 650,000; in the data active means normalized activity above about 1.9%;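 further: purified mutant Fbw7 with reduced substrate affinity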
# TEAD-YAP block – TEAD-YAP interaction inhibition, primary screen, TEAD-YAP interaction inhibitor project, luminescence, HEK-TIYL cells | hit rate 1.4% among 640,000 | TEAD-Gal4/YAP UAS-luciferase luminescence | inhibition, % at 9.12 µM; in the data active means inhibition above about 32%;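 further: 0% = median of test compound wells and 100% = reference inhibitor wells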
# GPR151 activ – activators of human GPR151, primary screen, cell-based, PathHunter beta-arrestin, luminescence; G-protein coupled receptor 151 (Homo sapiens), Q8TDV0; PathHunter beta-arrestin GPR151 cells; activation, % at 11.2 µM; hit rate 1% among 650,000; AID 1508602, 2020; in the data active means activation above about 4.9%;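 further: 0% = median of compound wells and 100% = cells with positive control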
# GPR151 confirm – GPR151 activators, triplicate retest, confirmation, cell-based, PathHunter beta-arrestin, luminescence; activation, % at 11.2 µM; GPR151 PathHunter beta-arrestin cells, 90 min; % of EA-reagent control over plate median; shares compounds with GPR151 activ; 6,700 tested, under 10 active;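 active means mean percent activation across replicates above the confirmation screen cutoff of 4.91%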
# GPR119 counter – GPR119 activators in beta-arrestin cells, counter-screen for GPR151 activator project, cell-based, PathHunter beta-arrestin, luminescence, triplicate; 90 min; 0 = compound-well median, 100 = enzyme-acceptor control; AID 1508611, 2020; hit rate 0.3% among 6,700; shares compounds with GPR151 activ; activation, % at 11.2 µM;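 active means mean percent activation in the counterscreen above 29.09%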;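 further: counterscreen on off-target GPR119 to flag nonselective hits from the GPR151 activator screen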
# Target sequence (Q8TDV5 whole entry, looked up): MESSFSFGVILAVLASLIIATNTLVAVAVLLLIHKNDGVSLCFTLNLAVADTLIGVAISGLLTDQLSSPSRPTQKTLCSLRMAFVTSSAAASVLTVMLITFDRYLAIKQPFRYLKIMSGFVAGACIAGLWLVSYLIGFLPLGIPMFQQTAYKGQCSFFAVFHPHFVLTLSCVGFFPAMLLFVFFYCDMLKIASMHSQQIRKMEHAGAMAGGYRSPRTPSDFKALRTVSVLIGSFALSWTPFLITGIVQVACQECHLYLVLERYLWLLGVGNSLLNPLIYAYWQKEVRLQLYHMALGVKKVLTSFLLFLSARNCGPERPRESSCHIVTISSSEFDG
# Starred values were filed as active, the others as inactive; · = not tested or not shown.
SMILES,MITF inh,FBW7 act,TEAD-YAP block,GPR151 activ,GPR151 confirm,GPR119 counter
Cc1cc(NC(=O)C(C)n2cc([N+](=O)[O-])cn2)ccc1Br (stereo not given),10,0,-3,5.2*,1,9
COc1cccc(C(=O)N2CCN(Cc3ccccc3Cl)CC2)c1,40,0,-14,-1,·,·
Cc1ccc(C2C3C(=O)N(C)C(=O)C3ON2c2ccccc2)cc1 (stereo not given),4,0,-3,9.3*,0,-4
O=C(COc1ccc(Cl)cc1)NCc1cc(-c2cccs2)on1,-1,0,11,5.2*,-1,-14
Cc1nc2nc(NCc3ccccc3F)[nH]n2c(=O)c1C,-7,0,3,5.0*,0,0
CCCNc1cc(Nc2nc3ccccc3n2C)ncn1,-14,0,-17,-1,·,·
O=C(CN1CCCCC1)Nc1cc(C(F)(F)F)ccc1Cl,1,0,4,7.0*,0,2
NC(=O)c1ccccc1NC(=O)c1ccc(Cl)cc1,4,0,-53,-1,·,·
COc1cccc(/C=N\NC(=O)c2cnccn2)c1O,38,-1,-14,5.3*,0,1
CCOc1cc(/C=C2/C(=N)N3N=C(CC)SC3=NC2=O)cc(Cl)c1OCCOc1cc(C)ccc1C,7,0,-9,8.4*,0,-5
COc1ccccc1CNC(=O)c1sc2ncn(CC(=O)N3CCC(C)CC3)c(=O)c2c1C,-8,0,0,0,·,·
CC1(c2ccccc2)NN=C2Oc3ccccc3N21 (stereo not given),2,0,-67,0,·,·
O=C(NCc1nc2ccccc2[nH]1)c1cncc(-c2cccs2)c1,-3,0,-6,1,·,·
CC1(C)C(=O)OC(c2ccccc2F)C2(CCCCC2)C1=O (stereo not given),4,0,1,5.3*,0,-5
Cc1ccc(OCCn2ccnc2)cc1C,41,0,-14,0,·,·
COC(=O)c1ccc(C2C(C(=O)OCc3ccc(OC)cc3)=C(C)NC3=C2C(=O)CC(C)(C)C3)cc1 (stereo not given),23,0,5,5.2*,1,-10
COc1ccc(-n2nc3c(c2NC(=O)c2cc(Cl)ccc2OC)CSC3)cc1,-5,0,10,0,·,·
O=C(Nc1ccc2c(c1)OCCO2)c1cc(=O)c(OCc2ccccc2)c[nH]1,-1,0,4,8.1*,0,-1
O=C(O)c1ccc(NS(=O)(=O)c2cc(C(=O)O)ccc2Br)cc1,-8,0,-2,5.6*,0,-4
CCc1ccc(N=c2ssc3c2-c2cc(C)ccc2NC3(C)C)cc1,19,0,1,1,·,·
O=[N+]([O-])c1cccc(C2CC(c3ccc(Br)cc3)=NN2S(=O)(=O)c2ccccc2)c1 (stereo not given),8,0,-4,5.4*,0,12
COC(=O)c1cnn(C(=O)c2ccncc2)c1N,-3,0,0,-2,·,·
CC(=O)Nc1ccc(Nc2nc(-c3c(C)noc3C)nc3c2ncn3-c2ccsc2)cc1,10,0,-3,-2,·,·
CCN(CC)CCCN1C(=O)C(C)SC1c1ccccc1[N+](=O)[O-] (stereo not given),9,0,4,13*,1,9
COc1ccc(S(=O)(=O)N2CCCCC2)cc1NC(=O)c1cc(C)nc2ccccc12,7,0,6,2,·,·
SMILES,MITF inh,FBW7 act,TEAD-YAP block,GPR151 activ,GPR151 confirm,GPR119 counter
CCOc1ccc2c(-c3cc4cccc(OC)c4oc3=O)cc(=O)oc2c1,-10,0,2,1,·,·
CCOC(=O)C1CCCCN1C(=O)Cn1cc(NC(=O)Cc2ccccc2OC)cn1 (stereo not given),6,0,-2,0,·,·
COC(=O)c1cc2c(cc1NC(=O)NCc1noc3ccccc13)OCO2,9,0,11,9.2*,1,-3
COc1cc(NC(=O)CSc2ccc(C(=O)O)cn2)ccc1-n1cnnn1,8,0,10,8.2*,0,3
CC1(C)CC(=O)C2=C(C1)N(c1ccc(Cl)c(Cl)c1)C1=C(C(=O)CC(C)(C)C1)C2c1ccc(Cl)c([N+](=O)[O-])c1,-3,0,-4,0,·,·
O=C1Nc2cc(C(=O)N3CCN(c4cccc(C(F)(F)F)c4)CC3)ccc2Sc2ccccc21,1,0,-3,5.1*,0,11
COc1ccc(-n2nc3c(c2NC(=O)CCC2CCCC2)CS(=O)(=O)C3)cc1,-3,0,-5,17*,1,9
COc1cc(/C=N/Nc2nc3c(c(=O)[nH]c(=O)n3C)n2CC(C)O)ccc1O (stereo not given),7,0,0,-2,·,·
CCN1C(=O)C2C(c3ccc(Cl)cc3)NC(CC)(C(=O)OC)C2C1=O (stereo not given),-4,0,-12,1,·,·
COc1cccc(Nc2ncnc3c2cnn3-c2ccc(Cl)cc2)c1,-6,0,1,-1,·,·
Cc1cnn(C(=S)NCc2ccco2)c1,8,0,-2,5.1*,0,-7
Fc1ccc2nc(N3CCN(c4nc5ccccc5s4)CC3)sc2c1,10,0,2,15*,-1,-7
COC(=O)CN1C(=O)S/C(=C/c2ccc(OCC(=O)O)c(Br)c2)C1=O,10,0,1,6.9*,0,-12
CCc1nnc(NC(=O)/C=C/c2ccco2)s1,0,0,-34,1,·,·
c1ccc(Nc2nc(Nc3nccc4ccccc34)nc3c2ncn3-c2ccsc2)cc1,3,0,-10,-1,·,·
Clc1ccc(-n2ncc3c(NC(c4ccccc4)c4ccccc4)ncnc32)cc1,1,0,-3,2,·,·
CCNc1nc(NCc2ccccc2)c2ncn(Cc3ccc(C(F)(F)F)cc3)c2n1,8,0,7,1,·,·
Cc1cc([N+](=O)[O-])ccc1-c1ccc(C(=O)NC(C)(C)C)o1,17,0,-6,7.7*,0,-3
COc1ccc(-c2cc(C(=O)NCCc3ccc(O)cc3)ccn2)cc1,2,0,4,-1,·,·
COc1cccc(N2C[C@@H]3C[C@@H](c4cc5c(cc4Cl)OCO5)N4CCC[C@@]34C2=O)c1,17,0,3,-2,·,·
O=C1N=C(N2CCCC2)S/C1=C\c1cn[nH]c1-c1ccccc1,0,0,4,7.6*,0,5
